Experiment [1] can be described thus: qHTS assay to identify small molecule antagonists of the estrogen receptor alpha (ER-alpha) signaling pathway using the BG1 cell line in the presence of 0.1 nM 17-beta-estradiol - cell viability counter screen (AID 1259241). Note: nearly all actives have a fitted effect of over 40% in size. In outline:
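VM7Luc4E2, 4,000 cells/well, phenol red-free medium + 10% charcoal-stripped FBS; 24 hr plating; cpd + 0.1 nM E2 final, 22 hr 37C/5% CO2; CellTiter-Fluor 30 min, fluorescence.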
For orientation: qHTS replaces the single test concentration by a dilution series.

Experiment [2] is described as follows: qHTS assay to identify small molecule antagonists of the androgen receptor (AR) signaling pathway using the MDA cell line in the presence of 0.5 nM R1881 - cell viability counter screen (AID 1259242). Note: nearly all actives have a fitted effect of over 45% in size. Note: potency is the fitted concentration of half-maximal effect. In outline:
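Human breast carcinoma MDA-kb2 cells, cultured without CO2, receive compounds alongside 0.5 nM (final) R1881 agonist. After 16 hr at 37C, viability is taken as live-cell protease signal.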

Experiment [3] deals with Estrogen receptor (Homo sapiens) (UniProt P03372). In words: qHTS assay to identify small molecule antagonists of the estrogen receptor alpha (ER-alpha) signaling pathway using the BG1 cell line in the presence of 0.1 nM 17-beta-estradiol (AID 1259244). Note: nearly all actives have a fitted effect of over 50% in size. In short, it runs like this: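 Seeding of stripped-serum-adapted VM7Luc4E2 cells, 24 h attachment, compound transfer, then 0.1 nM final 17beta-estradiol; after 22 h incubation, ONE-Glo reagent and luminescence reading.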

Experiment [4] is described as follows: qHTS assay to identify small molecule HDAC inhibitors (AID 1259364). Note: potency is the fitted concentration of half-maximal effect.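 Note: wild-type HCT-116 cells with endogenous class I/II HDAC activity; nearly all actives have a fitted effect of over 45% in size.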 In outline: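 After a 2 hr compound incubation (37C, 5% CO2), HCT-116 cells seeded at 1,500/well the day before received HDAC-Glo reagent; signal read as luminescence after 30 min at room temperature.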
Experiment [5] in a line: qHTS assay to identify small molecule HDAC inhibitors - cell viability counter screen (AID 1259365). Note: series mostly up to about 92 µM; nearly all actives have a fitted effect of over 50% in size. In outline:
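Luminescence from CellTiter-Glo, developed 30min at room temperature, reports viability of wild-type HCT-116 cells treated 2hr with compounds at 37 C and 5% CO2 after overnight plating.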

A short description of experiment [6]: qHTS assay to identify small molecule antagonists of the sonic hedgehog signaling (Shh) pathway - cell viability counter screen (AID 1259367). Note: nearly all actives have a fitted effect of over 55% in size. In short, it runs like this: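 CellTiter-Fluor signal in conditioned medium-stimulated 3T3 Gli1-Luc cells, 23 hr compound exposure, 37C.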
The nature of experiment [7]: qHTS assay to identify small molecule agonists of the sonic hedgehog signaling (Shh) pathway (AID 1259368; calls by dose curve;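 note: NIH/3T3-derived 3T3Gli1-Luc cells carrying a stable Gli1-driven firefly luciferase reporter; series mostly up to about 92 µM; nearly all actives have a fitted effect of over 15% in size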). In short, it runs like this: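 Stable NIH/3T3 Gli1-Luc reporter clone; 24 hr cpd exposure after a 4 hr settling period; luminescence endpoint.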
A short description of experiment [8]: qHTS assay to identify small molecule agonists of the sonic hedgehog signaling (Shh) pathway - cell viability counter screen (AID 1259366). Note: nearly all actives have a fitted effect of over 50% in size. In short, it runs like this:
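Cytotoxicity counter screen run in the same wells as the Shh reporter assay. NIH/3T3 cells carrying a Gli1 response element–driven luciferase were treated with DMSO-dissolved compounds for 24hr, and live-cell protease activity was measured with CellTiter-Fluor.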

A short description of experiment [9]: qHTS assay to identify small molecule phospholipidosis (PLD) inducers (AID 1259344; active = well fitted curve in the direction sought with a large enough effect; an effect the other way counts as inactive or inconclusive). In outline: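 Accumulated phospholipid, stained red by LipidTOX during 24 h compound treatment of HepG2 cells at 37 C, is quantified from images as pit number and intensity, normalised per cell using Hoechst-stained nuclei.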

These results are taken from PubChem BioAssay (Tox21).

A number with no mark means an inactive call. Results filed as inconclusive are left out. Activity calls are given as the source filed them. Unless noted, calls come from the whole dose curve; as a rule, active = well fitted curve in the direction sought with a large enough effect in the repeat runs; inconclusive = weak or mixed curves; inactive = no such curve, though single readings can be large; an effect the other way counts as inactive or inconclusive.

Estrogen receptor (Homo sapiens), sequence (P03372 whole entry, looked up): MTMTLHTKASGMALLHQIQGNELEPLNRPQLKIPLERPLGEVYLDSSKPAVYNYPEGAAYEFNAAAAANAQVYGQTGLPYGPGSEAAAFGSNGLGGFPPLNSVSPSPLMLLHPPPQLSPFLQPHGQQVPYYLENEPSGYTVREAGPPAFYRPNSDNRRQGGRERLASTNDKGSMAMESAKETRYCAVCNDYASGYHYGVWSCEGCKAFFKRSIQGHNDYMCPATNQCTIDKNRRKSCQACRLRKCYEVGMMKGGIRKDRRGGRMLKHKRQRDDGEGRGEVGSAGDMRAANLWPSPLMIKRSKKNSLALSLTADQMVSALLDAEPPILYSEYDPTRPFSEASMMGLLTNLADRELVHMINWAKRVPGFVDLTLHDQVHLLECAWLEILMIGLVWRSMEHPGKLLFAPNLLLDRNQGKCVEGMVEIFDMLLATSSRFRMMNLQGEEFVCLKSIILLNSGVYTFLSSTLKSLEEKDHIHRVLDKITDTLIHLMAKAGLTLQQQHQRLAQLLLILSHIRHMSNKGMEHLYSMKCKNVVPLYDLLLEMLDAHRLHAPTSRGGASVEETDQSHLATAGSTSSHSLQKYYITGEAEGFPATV

Regarding `Nc1ccc(S(=O)(=O)O)cc1`, the Potency entry in [1], in [2], in experiment [3], in [4], in experiment [5] and in [6] was “inactive” each time. The Potency entry in experiment [7] was “inactive”.

In the case of `O=C(O)c1snc(Cl)c1Cl`, the Potency entry in experiment [1], in [2], in experiment [4], in experiment [5], in experiment [8] and in experiment [6] was “inactive” each time. Moreover, the Potency entry in [7] is “inactive”.

Regarding `CN(C)C(=O)Nc1ccc(Oc2ccc(Cl)cc2)cc1`, the Potency result in experiment [1], in experiment [2], in [4], in [5], in experiment [8] and in experiment [6] was “inactive” in each case.

Turning to `CCC(C)(C)C1CCC(O)CC1` (stereo not given), the Potency entry in experiment [1], in experiment [2], in [3], in experiment [4], in experiment [5] and in [6] was “inactive” each time. Further, in experiment [7], the Potency result is “inactive”.

For the molecule `CCCOc1ccc(S(=O)(=O)N2CCN(CC)CC2)cc1-c1nc2c(CC)n(Cc3ccccn3)nc2c(=O)[nH]1`, the Potency entry in experiment [1], in [2], in experiment [3], in experiment [4], in experiment [5] and in experiment [7] was “inactive” in each case.

As to `CC[C@@H]([C@H](C)O)n1ncn(-c2ccc(N3CCN(c4ccc(OC[C@@H]5CO[C@@](Cn6cncn6)(c6ccc(F)cc6F)C5)cc4)CC3)cc2)c1=O`, the Potency result in experiment [1], in [4], in [5], in experiment [8], in experiment [6] and in experiment [7] was “inactive” throughout. For the same molecule, the Potency in [2] was 26.6 µM (active). The outcome in [9] was inactive.

Regarding `CCCCN(CCCC)CCCOC(=O)c1ccc(N)cc1`, the Potency entry in experiment [1], in experiment [2], in experiment [4], in experiment [5], in [6] and in experiment [7] was “inactive” in each case. Further, the call in experiment [9] was inactive.

On to `C=CC(C)=CCC=C(C)C`, for which the Potency result in experiment [1], in experiment [2], in [4], in experiment [5], in experiment [8] and in [6] was “inactive” in each case. Moreover, in experiment [7], the Potency result is “inactive”.

Regarding `O=c1[nH]c2ccc(S(=O)CCN3CCC(Cc4ccc(F)cc4)CC3)cc2o1` (stereo not given), the Potency result in experiment [1], in experiment [2], in experiment [4], in experiment [5], in experiment [8] and in experiment [6] was “inactive” each time. For the same molecule, in [7], the Potency result is “inactive”.

As for `O=C(O)c1ccc(CO)o1`, the Potency entry in [1], in experiment [2], in experiment [4], in experiment [5], in experiment [8] and in experiment [6] was “inactive” each time. Moreover, the Potency entry in [7] is “inactive”.

Turning to `O=C(CS)OCCOC(=O)CS`, the Potency entry in experiment [1], in experiment [2], in experiment [5], in experiment [8], in [6] and in experiment [7] was “inactive” in each case. In addition, the Potency in [4] is 8.63 µM (active).

Take `CCCC1C(CC)=CC(CC)=CN1c1ccccc1` (stereo not given): the Potency result in experiment [1], in experiment [4], in experiment [5], in [8] and in experiment [6] was “inactive” throughout. In experiment [2], the Potency is 48.6 µM (active).

Regarding `C/C=C(\C)C(=O)OCCC(C)CCC=C(C)C` (stereo not given), the Potency result in [1], in [2], in experiment [4], in experiment [5], in experiment [8] and in experiment [6] was “inactive” each time.

Regarding `Nc1nc(Cl)nc2c1ncn2[C@@H]1O[C@H](CO)[C@@H](O)[C@@H]1F`, the Potency entry in [1], in [2], in [4], in experiment [5], in experiment [8] and in [6] was “inactive” each time. The molecule was classed as inactive in experiment [9].

As for `O=C(OCCOCCO)c1ccccc1Nc1cccc(C(F)(F)F)c1`, the Potency entry in experiment [1], in experiment [2], in experiment [4], in experiment [5], in [8] and in experiment [6] was “inactive” each time. Further, the Potency entry in [7] is “inactive”. For the same molecule, the molecule was classed as inactive in [9].

For the molecule `CC1=CC(=O)CC(C)(C)C1(O)/C=C/C(C)=C\C(=O)O` (stereo not given), the Potency entry in experiment [1], in experiment [2], in [4], in experiment [5], in [8] and in [6] was “inactive” each time. The Potency result in experiment [7] was “inactive”.

Regarding `Cc1nc2ccccn2c(=O)c1CCN1CCC(C(=O)c2ccc(F)cc2)CC1`, the Potency entry in experiment [1], in [2], in experiment [4], in experiment [5], in experiment [8] and in experiment [6] was “inactive” each time. Also, the Potency result in [7] is “inactive”. The molecule was called inactive in experiment [9].

`COCCOC(=O)C1=C(C)NC(C)=C(C(=O)OC/C=C/c2ccccc2)C1c1cccc([N+](=O)[O-])c1` (stereo not given): the Potency result in experiment [1], in [2], in experiment [4], in [5] and in [6] was “inactive” in each case. In addition, the molecule was called inactive in experiment [9].

On to `O=C(Nc1ccc([N+](=O)[O-])cc1)Nc1ccc([N+](=O)[O-])cc1`, for which the Potency result in experiment [1], in [2], in experiment [4], in experiment [5] and in experiment [6] was “inactive” each time. The molecule was called inactive in experiment [9].
